CHO-K1 Ca PAM – nonselective activator or artifact in parental CHO-K1 calcium assay. activation, % at 3 µM. ATP EC20, Fluo-8 calcium fluorescence; 0% at ATP EC20, 100% at ATP max. actives 0.02% (n = 360,000);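 active means activation above the run cutoff, the mean activation of all test compounds plus 3 SD, cut at about 40% in these data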;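 further: peak over basal fluorescence ratio in a 140 s read after ATP addition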
M1 antag – blocks human M1 muscarinic receptor; CHO-K1 hM1, Fluo-8 calcium fluorescence, ACh EC80 antagonist; P11229; actives 1.3% (n = 360,000); inhibition, % at 3 µM;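 active means percent inhibition above its own plate's cutoff, namely the mean of that plate's compound wells plus 3 SD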;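 further: peak over basal fluorescence ratio during 140 s after agonist addition; 0% = ACh EC80 plus DMSO and 100% = DMSO alone without agonist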
Target sequence (P11229 whole entry, looked up): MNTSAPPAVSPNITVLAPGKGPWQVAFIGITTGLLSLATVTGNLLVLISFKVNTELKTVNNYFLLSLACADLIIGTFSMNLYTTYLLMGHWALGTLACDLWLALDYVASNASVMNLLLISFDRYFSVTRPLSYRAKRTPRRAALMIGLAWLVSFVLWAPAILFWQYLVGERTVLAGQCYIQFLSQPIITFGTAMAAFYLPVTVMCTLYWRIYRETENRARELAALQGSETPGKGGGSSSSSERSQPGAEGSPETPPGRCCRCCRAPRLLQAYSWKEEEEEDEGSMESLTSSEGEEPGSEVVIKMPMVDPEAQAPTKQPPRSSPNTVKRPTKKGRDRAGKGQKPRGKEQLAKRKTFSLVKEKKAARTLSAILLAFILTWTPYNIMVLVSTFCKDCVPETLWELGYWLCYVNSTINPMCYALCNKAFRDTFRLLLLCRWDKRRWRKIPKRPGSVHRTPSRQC
CHRM1 agonist – activates human CHRM1 receptor; P11229; CHO-K1 hM1, Fluo-8 calcium fluorescence, agonist mode; 0% DMSO, 100% acetylcholine EC100; activation, % at 3 µM; actives 0.33% (n = 360,000);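 active means activation above the run's mean compound activation plus 3 SD, cut at about 16% in these data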;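 further: peak over basal fluorescence ratio within a 140 s kinetic read after compound addition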
CHRM1 PAM – positive allosteric modulators of human M1 muscarinic receptor | P11229 | AID 588819 | activation, % at 3 µM | actives 0.088% (n = 360,000) | CHO-K1 hM1, Fluo-8 calcium fluorescence, ACh EC20; 0% = ACh EC20, 100% = maximal ACh; in the data active means activation above about 19%, passing the limit was not always enough
M1 ag parental – M1 agonist counterscreen hit in parental CHO-K1 cells; Fluo-8 calcium fluorescence; scaled to maximal ATP response, vehicle zero; actives 0.48% (n = 360,000); AID 602248; activation, % at 3 µM; in the data active means activation above about 15%;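 further: untransfected CHO-K1 host cells lacking M1 receptor as counterscreen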
CHO-K1 Ca antag – counter-screen for M1 antagonists: effect in parental CHO-K1 cells | ATP-induced calcium, Fluo-8 fluorescence | inhibition, % at 3 µM | actives 0.6% (n = 360,000) | AID 602250;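 active means inhibition above a per-plate cutoff, the plate's mean sample inhibition plus 3 SD, cut at about 24% in these data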;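 further: 0% = DMSO plus EC80 ATP and 100% = DMSO alone without ATP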
* marks the source's active call; other numbers are inactive results; / = no result given. Sampled rows, rich in hits. Any-hit rate of the full collection: about 2.4%.

SMILES	CHO-K1 Ca PAM	M1 antag	CHRM1 agonist	CHRM1 PAM	M1 ag parental	CHO-K1 Ca antag
CCn1c(=O)c2sccc2n(Cc2ccccc2)c1=O	6	-10	2	8	0	-11
S=C(c1ccc(-c2ccc(Cl)cc2)o1)N1CCCCC1	4	1	-2	-3	-1	-30
CCN(CC)CCOCCOC(=O)C(CC)(CC)c1ccccc1	2	38*	-6	-20	1	-13
CC(=O)N(CCCCl)C(C#N)c1ccccc1 (stereo not drawn)	13	25	51*	-32	0	-11
CCCCCCCCCn1ccc(=N)cc1	5	40*	-8	-20	1	-1
COc1ccc(C(N)=O)c(OCC(=O)Nc2cc(C)on2)c1	5	-4	0	6	9	3
O=C(C[C@H]1C/C=C\CC[C@H](Cc2ccc(F)cc2)C(=O)O[C@@H](c2ccccc2)CNC1=O)N[C@@H](CO)Cc1ccccc1	-1	17	0	-5	4	-5
Cc1ccc(-c2cn(-c3ccccc3)c3[n+]2CCCS3)cc1	17	40	-4	-22	1	-11
COc1cc(OC)c(OC)cc1CNC(=O)c1ccc(S(=O)(=O)N2CCCCC2)cc1	-18	0	-4	-2	2	-7
Cc1nnc(OCc2nc3ccccc3n2C)c2ccccc12	-9	-16	0	4	1	25*
CCC(=O)c1ccc(OCC(=O)Nc2cccc(S(=O)(=O)N(C)c3ccccc3)c2)cc1	-12	56*	3	-26	17*	8
CCOC(=O)N1CCC(NC(=O)c2ccc(Cl)cc2)CC1	2	-4	-1	5	0	-1
Cc1cc(NCCCCCCCNc2cc(C)nc3cc([N+](=O)[O-])ccc23)c2ccc([N+](=O)[O-])cc2n1	0	34*	-8	-28	0	-7
O=C(/C=C/c1c(F)cccc1Cl)N1CCOCC1	20	-2	-6	5	0	-6
Cc1c(C(c2cccc([N+](=O)[O-])c2O)c2c(C)n(C)n(-c3ccccc3)c2=O)c(=O)n(-c2ccccc2)n1C	25	-8	-6	6	1	-11
CC(O)(c1ccncc1)c1nc(-c2cccc(C(F)(F)F)c2)cs1 (stereo not drawn)	5	30*	-2	-11	7	6
COc1c(C)cc(C(=O)C2CCCN(Cc3ccc(Oc4ncccn4)cc3)C2)cc1C (stereo not drawn)	11	35*	-1	-19	6	4
COCC(C)NC(C(=O)Nc1ccc(Cl)c([N+](=O)[O-])c1)c1ccccc1 (stereo not drawn)	-2	3	-6	31*	0	3
O=C(CC[C@H]1O[C@@H](n2cnc3c(NC(=O)c4ccccc4)ncnc32)[C@H](O)[C@@H]1O)NCCCN1CCCC1=O	16	-14	0	-3	0	-22
CN(C)CCCCCNCCCNC(=O)/C=N\O	1	-25	-4	10	0	-8
C#CCOCCOCCOCCNc1nc(N2CCN(C(=O)CCCCCCCCCCNC(=O)[C@H]([C@@H](C)CC)n3cc(CCCCCN)nn3)CC2)nc(N2CCN(C(=O)CCCCCCCCCCNC(=O)[C@H](CO)n3cc(CCCCCN)nn3)CC2)n1	5	12	19*	-21	2	-14
CN1CCN(C(=O)N(c2ccccc2)c2ccccc2)CC1	14	24	-8	-14	1	-10
O=C(CCCNC(=O)c1ccc(Cl)cc1)OCc1cccc(Br)c1	-17	-2	-3	2	-1	-9
CN1CCN(C(c2cccc(Cl)c2)c2ccccc2Cl)CC1 (stereo not drawn)	20	88*	-10	-25	2	-5
COc1ccccc1NC(=O)NCC(c1ccco1)N1CCCCC1 (stereo not drawn)	1	-4	-6	3	0	-13
SMILES	CHO-K1 Ca PAM	M1 antag	CHRM1 agonist	CHRM1 PAM	M1 ag parental	CHO-K1 Ca antag
CN(C)CCC(=O)N1c2ccccc2Sc2ccc(C(F)(F)F)cc21	18	99*	-9	-29	2	-3
CC(CN1CCN(CCOCCO)CC1)CN1c2ccccc2Sc2ccc(Cl)cc21 (stereo not drawn)	9	56*	0	-28	6	-2
CCOC(=O)C1=C[C@@H](C(C)C)N(S(=O)(=O)c2ccc([N+](=O)[O-])cc2)[C@H]1c1ccccc1	-8	58*	-6	-22	3	16
Cc1nc2c(OCc3ccc(C(F)(F)F)cc3)cccn2c1N(C)C(=O)CCC1CCCC1	-5	28	-8	-26	1	0
c1ccc(CSc2nnc(-c3ccncc3)o2)cc1	-6	-2	0	16	0	2
CCC[N+]1(CC#CCC(c2ccccc2)c2ccccc2)CCCCC1	4	63*	-7	-27	0	-7
CC(C)c1nnc(NC(=O)C2c3ccccc3Oc3ccccc32)s1	17	45*	1	-19	2	-5
COc1cc(CN(C)CC2CCCN(CCc3ccccc3F)C2)cc(Cl)c1OC (stereo not drawn)	6	74*	-10	-27	0	-4
COc1ccccc1-c1nnc(SCC(=O)Nc2ccc(N3CCOCC3)cc2)n1C	21	-17	-4	11	2	-10
C(=C\c1ccccc1)/CN1CCN(C(c2ccnc3ccccc23)c2nnnn2C2CCCC2)CC1 (stereo not drawn)	-4	70*	-6	-26	0	-3
CC1(NC(=S)Nc2ccc(NC(=S)NC3(C)CCS(=O)(=O)C3)cc2)CCS(=O)(=O)C1 (stereo not drawn)	14	-7	17*	6	1	-2
O=C(COc1ccccc1Br)Nc1ccc(S(=O)(=O)N2CCCC2)cc1	4	42*	-4	-29	6	-13
CCCCOc1cccc(C2/C(=C(/O)c3ccc4c(c3)CC(C)O4)C(=O)C(=O)N2CCN2CCOCC2)c1 (stereo not drawn)	-18	-6	-2	3	1	-4
N#CCCN1CCN(C(=S)c2ccc(-c3ccc(Cl)cc3)o2)CC1	-6	0	-6	-8	-1	27*
CCOC(=O)c1ccccc1NC(=O)CN(c1ccccc1C)S(C)(=O)=O	-5	-4	-3	8	0	30*
FC(F)(F)Oc1ccccc1C(c1nnnn1C1CCCC1)N1CCN(C/C=C/c2ccccc2)CC1 (stereo not drawn)	17	56*	-4	-25	1	-9
Cc1cc2nc3n(c2cc1C)CC1CC(C(=O)NCC2CC2)N(C)C31 (stereo not drawn)	-3	42*	-11	-19	0	-4
CC(OC(=O)/C=C/c1ccc2ccccc2n1)C(=O)Nc1ccc(S(N)(=O)=O)cc1 (stereo not drawn)	-17	10	-1	-1	1	0
Cc1ccc(NC(=O)CCC(=O)OCC(=O)c2ccc(Oc3ccc([N+](=O)[O-])cc3)cc2)c(C)c1	-1	10	2	2	1	30*
CC(C)CCNC(=O)Cn1c(=O)oc2cc(S(=O)(=O)N3CCc4ccccc43)ccc21	-11	31*	-12	-23	0	19
CCOc1ccc(S(=O)(=O)Nc2nc3ccccc3nc2Cl)cc1	-10	0	-3	2	1	-5
Cc1nc2ccccc2c2oc(C(=O)Nc3ccc(C(C)C)cc3)cc12	-12	10	-4	1	0	25*
